This passage reports growth results from PubChem BioAssay (NCI).

Compounds without any hit were thinned out: in the full panel of roughly 83,000, 20% have a hit.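 Growth was measured after 48 h exposure to one concentration of compound in 96-well plates. Values under 10 count as active.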 Active and inactive are the calls of the source.

The test system of the test is MDA-MB-468 breast. The experiment in a line: NCI-60 one-dose screen, 48 h (100 = growth as untreated, 0 = no growth, -100 = all killed). The note with it: 10 µM unless noted.
As for `O=S(=O)(Nc1cccc2cc(OS(=O)(=O)c3ccccc3)ccc12)c1ccccc1`, the growth is 13.4% (inactive).

On to `O=C1c2cc(Br)ccc2Oc2cc([N+](=O)[O-])ccc2N1c1ccc(I)cc1F`, for which the growth was 105% (inactive).

Regarding `O=C(Nc1cccc(-n2cc(-c3ccncc3)c(-c3ccc(O)c(Cl)c3)n2)c1)c1ccc(Cl)c(Cl)c1`, the growth was 68.9% (inactive). With `COc1cnc2c(c1)C(=O)c1c-2n(CCCN2CCOCC2)c(=O)c2cc(Cl)ccc12`, the growth was -1.98% (active). As for `COC(=O)c1ccc([N+](=O)[O-])c(C)c1`, the growth was 102% (inactive).
